According to PubChem BioAssay AID1159580 (chemical genetic matrix, 2015):
Hit rate of the full screen: of about 5,500 compounds, about 2,000 (36%) were called active. Inconclusive results (about 18%) are left out. Cut-off read from the data, not from the text of the source: active = normalized growth mostly below about 0.91 (no sharp cut-off); inconclusive = no clear call, values can overlap the other calls; inactive = mostly above about 0.92. This is one part of the list.

Assay: chemical genetic growth profiling, strain panel (AID 1159580);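 note: tested at 20 µM; growth read once vehicle control cultures reached saturation at 30 °C; 1 = growth at the plate median or of vehicle wells; lower values mean less growth of the strain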
Conditions: growth OD
[1] = S. cerevisiae deletion strains, locus YAR019C, strain CDC15, active compounds read low
[2] = S. cerevisiae deletion strains, locus YBL105C, strain PKC1, active compounds read low
[3] = S. cerevisiae deletion strains, locus YBR135W, strain CKS1, active compounds read low
[4] = S. cerevisiae deletion strains, locus YBR136W, strain MEC1, active compounds read low
[5] = S. cerevisiae deletion strains, locus YBR160W, strain CDC28, active compounds read low
[6] = S. cerevisiae deletion strains, locus YDL017W, strain CDC7, active compounds read low
[7] = S. cerevisiae deletion strains, locus YDL028C, strain MPS1, active compounds read low
[8] = S. cerevisiae deletion strains, locus YDL101C, strain DUN1, active compounds read low
[9] = S. cerevisiae deletion strains, locus YDL108W, strain KIN28, active compounds read low
[10] = S. cerevisiae deletion strains, locus YDL132W, strain cdc53, active compounds read low
[11] = S. cerevisiae deletion strains, locus YDL214C, strain PRR2, active compounds read low
[12] = S. cerevisiae deletion strains, locus YDR052C, strain DBF4, active compounds read low
[13] = S. cerevisiae deletion strains, locus YDR054C, strain cdc34, active compounds read low
[14] = S. cerevisiae deletion strains, locus YDR226W, strain ADK1, active compounds read low
[15] = S. cerevisiae deletion strains, locus YDR477W, strain SNF1, active compounds read low
[16] = S. cerevisiae deletion strains, locus YER123W, strain YCK3, active compounds read low
[17] = S. cerevisiae deletion strains, locus YER133W, strain GLC7, active compounds read low
[18] = S. cerevisiae deletion strains, locus YFL009W, strain cdc4, active compounds read low
[19] = S. cerevisiae deletion strains, locus YFL029C, strain CAK1, active compounds read low
[20] = S. cerevisiae deletion strains, locus YFR003C, strain YPI1, active compounds read low
[21] = S. cerevisiae deletion strains, locus YFR019W, strain FAB1, active compounds read low
[22] = S. cerevisiae deletion strains, locus YFR028C, strain CDC14, active compounds read low
[23] = S. cerevisiae deletion strains, locus YGR040W, strain KSS1, active compounds read low
[24] = S. cerevisiae deletion strains, locus YGR052W, strain FMP48, active compounds read low
[25] = S. cerevisiae deletion strains, locus YGR092W, strain DBF2, active compounds read low
[26] = S. cerevisiae deletion strains, locus YHR030C, strain SLT2, active compounds read low
[27] = S. cerevisiae deletion strains, locus YHR079C, strain IRE1, active compounds read low
[28] = S. cerevisiae deletion strains, locus YHR082C, strain KSP1, active compounds read low
[29] = S. cerevisiae deletion strains, locus YHR205W, strain SCH9, active compounds read low
[30] = S. cerevisiae deletion strains, locus YIL147C, strain SLN1, active compounds read low
[31] = S. cerevisiae deletion strains, locus YJL095W, strain BCK1, active compounds read low
[32] = S. cerevisiae deletion strains, locus YJL128C, strain PBS2, active compounds read low
[33] = S. cerevisiae deletion strains, locus YJL157C, strain FAR1, active compounds read low
[34] = S. cerevisiae deletion strains, locus YJR016C, strain ILV3, active compounds read low
[35] = S. cerevisiae deletion strains, locus YJR066W, strain TOR1 (second series), active compounds read low
[36] = S. cerevisiae deletion strains, locus YJR066W, strain TOR1, active compounds read low
[37] = S. cerevisiae deletion strains, locus YKL048C, strain ELM1, active compounds read low
[38] = S. cerevisiae deletion strains, locus YKL067W, strain YNK1, active compounds read low
[39] = S. cerevisiae deletion strains, locus YKL101W, strain HSL1, active compounds read low
[40] = S. cerevisiae deletion strains, locus YKL193C, strain SDS22, active compounds read low
[41] = S. cerevisiae deletion strains, locus YKL203C, strain TOR2, active compounds read low
[42] = S. cerevisiae deletion strains, locus YLR113W, strain HOG1, active compounds read low
[43] = S. cerevisiae deletion strains, locus YLR133W, strain CKI1, active compounds read low
[44] = S. cerevisiae deletion strains, locus YLR403W, strain SFP1, active compounds read low
[45] = S. cerevisiae deletion strains, locus YML070W, strain DAK1, active compounds read low
[46] = S. cerevisiae deletion strains, locus YMR001C, strain CDC5, active compounds read low
[47] = S. cerevisiae deletion strains, locus YMR205C, strain PFK2 (second series), active compounds read low
[48] = S. cerevisiae deletion strains, locus YMR277W, strain FCP1, active compounds read low
[49] = S. cerevisiae deletion strains, locus YNL006W, strain LST8, active compounds read low
[50] = S. cerevisiae deletion strains, locus YNL020C, strain ARK1, active compounds read low
[51] = S. cerevisiae deletion strains, locus YNL161W, strain CBK1, active compounds read low
[52] = S. cerevisiae deletion strains, locus YNL183C, strain NPR1, active compounds read low
[53] = S. cerevisiae deletion strains, locus YNL207W, strain RIO2, active compounds read low
[54] = S. cerevisiae deletion strains, locus YNL222W, strain SSU72, active compounds read low
[55] = S. cerevisiae deletion strains, locus YNL307C, strain MCK1 (second series), active compounds read low
[56] = S. cerevisiae deletion strains, locus YOL078W, strain AVO1, active compounds read low
[57] = S. cerevisiae deletion strains, locus YOL136C, strain PFK27, active compounds read low
[58] = S. cerevisiae deletion strains, locus YOR061W, strain CKA2, active compounds read low
[59] = S. cerevisiae deletion strains, locus YOR119C, strain RIO1, active compounds read low
[60] = S. cerevisiae deletion strains, locus YOR231W, strain MKK1, active compounds read low
[61] = S. cerevisiae deletion strains, locus YOR329C, strain SCD5, active compounds read low
[62] = S. cerevisiae deletion strains, locus YPL031C, strain PHO85, active compounds read low
[63] = S. cerevisiae deletion strains, locus YPL153C, strain RAD53, active compounds read low
[64] = S. cerevisiae deletion strains, locus YPL204W, strain HRR25, active compounds read low
[65] = S. cerevisiae deletion strains, locus YPL209C, strain IPL1, active compounds read low
[66] = S. cerevisiae deletion strains, locus YPL256C, strain CLN2, active compounds read low
[67] = S. cerevisiae deletion strains, locus YPR025C, strain CCL1, active compounds read low
[68] = S. cerevisiae deletion strains, locus YPR106W, strain ISR1, active compounds read low
[69] = S. cerevisiae deletion strains, locus YPR111W, strain DBF20, active compounds read low
[70] = S. cerevisiae deletion strains, strain NNK1, active compounds read low
[71] = S. cerevisiae deletion strains, strain TSCII, active compounds read low
[72] = S. cerevisiae deletion strains, locus YAL013W, strain DEP1, active compounds read low
[73] = S. cerevisiae deletion strains, locus YBR229C, strain ROT2, active compounds read low
[74] = S. cerevisiae deletion strains, locus YDR150W, strain NUM1, active compounds read low
[75] = S. cerevisiae deletion strains, locus YEL061C, strain CIN8, active compounds read low
[76] = S. cerevisiae deletion strains, locus YGR078C, strain PAC10, active compounds read low
[77] = S. cerevisiae deletion strains, locus YHR087W, strain rtc3, active compounds read low
[78] = S. cerevisiae deletion strains, locus YJR043C, strain POL32, active compounds read low
[79] = S. cerevisiae deletion strains, locus YJR075W, strain HOC1, active compounds read low
[80] = S. cerevisiae deletion strains, locus YKL190W, strain CNB1, active compounds read low
[81] = S. cerevisiae deletion strains, locus YLR039C, strain RIC1, active compounds read low
[82] = S. cerevisiae deletion strains, locus YLR058C, strain SHM2 (second series), active compounds read low
[83] = S. cerevisiae deletion strains, locus YLR085C, strain ARP6, active compounds read low
[84] = S. cerevisiae deletion strains, locus YLR262C, strain YPT6, active compounds read low
[85] = S. cerevisiae deletion strains, locus YML094W, strain GIM5, active compounds read low
[86] = S. cerevisiae deletion strains, locus YMR219W, strain ESC1, active compounds read low
[87] = S. cerevisiae deletion strains, locus YMR263W, strain SAP30, active compounds read low
[88] = S. cerevisiae deletion strains, locus YNL153C, strain GIM3, active compounds read low
[89] = S. cerevisiae deletion strains, locus YNL298W, strain CLA4 (second series), active compounds read low
[90] = S. cerevisiae deletion strains, locus YNL322C, strain KRE1, active compounds read low
[91] = S. cerevisiae deletion strains, locus YNR030W, strain Alg12, active compounds read low
[92] = S. cerevisiae deletion strains, locus YPL055C, strain LGE1, active compounds read low
[93] = S. cerevisiae deletion strains, locus YPL241C, strain CIN2, active compounds read low
[94] = S. cerevisiae deletion strains, locus YPR135W, strain CTF4, active compounds read low
[95] = S. cerevisiae strains, strain wild type, active compounds read low

Measured: normalized growth

O=C(NCc1cccs1)c1csc(Cc2c(Cl)cccc2Cl)n1
inactive: [1] 0.986 | [2] 0.969 | [3] 0.972 | [4] 0.995 | [5] 0.979 | [6] 0.987 | [7] 0.969 | [8] 0.981 | [9] 0.987 | [10] 0.978 | [11] 0.992 | [12] 0.996 | [13] 0.971 | [14] 0.971 | [15] 0.978 | [16] 0.985 | [17] 0.996 | [18] 0.957 | [19] 0.98 | [20] 0.991 | [21] 0.988 | [22] 0.982 | [23] 0.994 | [24] 1.06 | [25] 0.95 | [26] 0.924 | [27] 0.992 | [28] 1.02 | [29] 0.988 | [30] 0.985 | [31] 1.01 | [32] 0.937 | [33] 0.998 | [34] 0.99 | [35] 0.98 | [36] 0.956 | [37] 1 | [38] 0.996 | [39] 1 | [40] 0.99 | [41] 1.07 | [42] 0.981 | [43] 0.99 | [44] 0.994 | [45] 1 | [46] 0.986 | [47] 1.01 | [48] 0.982 | [49] 0.987 | [50] 1.01 | [51] 0.994 | [52] 1.07 | [53] 0.981 | [54] 0.983 | [55] 1.01 | [56] 0.991 | [57] 1.01 | [58] 0.992 | [59] 1.03 | [60] 0.988 | [61] 0.985 | [62] 0.988 | [63] 0.994 | [64] 1 | [65] 0.988 | [66] 0.985 | [67] 0.982 | [68] 0.968 | [69] 0.965 | [70] 0.977 | [71] 0.986

CC(=O)c1csc(-c2ccc(C(F)(F)F)cc2)n1
active: [83] 0.762 | [93] 0.841
inactive: [72] 0.947 | [73] 0.965 | [8] 0.977 | [74] 0.977 | [75] 0.967 | [76] 0.949 | [26] 0.761 | [77] 0.964 | [78] 0.988 | [79] 0.928 | [80] 0.994 | [81] 0.882 | [82] 0.955 | [84] 0.943 | [85] 0.898 | [86] 0.977 | [87] 0.979 | S. cerevisiae deletion strains, locus YNL128W, strain TEP1, active compounds read low 0.99 | [88] 0.954 | [89] 0.911 | [90] 0.971 | [91] 0.943 | [92] 0.892 | [94] 0.658 | [95] 0.997

O=C(NNC(=O)c1csc(-c2cccs2)n1)c1ccc(C(F)(F)F)cc1
active: [8] 0.901 | [11] 0.657 | [15] 0.572 | [25] 0.154 | [26] 0.198 | [27] 0.181 | [31] 0.345 | [33] 0.612 | [35] 0.14 | [38] 0.713 | [39] 0.59 | [42] 0.677 | [43] 0.592 | [47] 0.666 | [50] 0.492 | [52] 0.5 | [55] 0.286 | [60] 0.29 | [62] 0.512 | [63] 0.57 | [66] 0.558
inactive: [1] 0.972 | [2] 0.967 | [3] 0.955 | [4] 0.979 | [5] 0.965 | [6] 0.961 | [7] 0.958 | [9] 0.972 | [10] 0.946 | [12] 0.964 | [13] 0.961 | [14] 0.967 | [16] 0.75 | [17] 0.863 | [18] 0.967 | [19] 0.959 | [20] 0.964 | [21] 0.99 | [22] 0.949 | [23] 0.832 | [24] 0.779 | [28] 0.838 | [29] 0.695 | [30] 0.973 | [32] 0.948 | [34] 0.969 | [36] 0.486 | [37] 0.91 | [40] 0.963 | [41] 0.913 | [44] 0.884 | [45] 0.887 | [46] 0.949 | [48] 0.957 | [49] 0.96 | [51] 0.959 | [53] 0.955 | [54] 0.963 | [56] 0.966 | [57] 0.805 | [58] 0.821 | [59] 0.877 | [61] 0.959 | [64] 0.723 | [65] 0.964 | [67] 0.954 | [68] 0.959 | [69] 0.974 | [70] 0.974 | [71] 0.943

FC(F)(F)c1ccc(-c2nc(-c3ccc4c(c3)OCCCO4)cs2)cc1
inactive: [72] 1.03 | [73] 1.01 | S. cerevisiae deletion strains, locus YCL061C, strain MRC1, active compounds read low 0.99 | [8] 0.965 | S. cerevisiae deletion strains, locus YDL134C, strain PPH21, active compounds read low 1 | [74] 1.01 | [75] 1.01 | [76] 1.01 | S. cerevisiae deletion strains, locus YGR229C, strain SMI1, active compounds read low 1.01 | [26] 1.05 | [77] 1.03 | [78] 0.997 | [79] 1.02 | [80] 1.01 | [81] 1.07 | [82] 0.998 | [83] 1.1 | [84] 1.02 | [85] 1.04 | [86] 1.01 | [87] 0.988 | S. cerevisiae deletion strains, locus YMR307W, strain GAS1, active compounds read low 0.987 | [88] 0.992 | [89] 1.02 | [90] 1.01 | [91] 1.01 | [92] 1.06 | [93] 1.03 | [94] 1.27 | [95] 1.01
